The text below walks through data of PubChem BioAssay (NCI).

This is part of a sample that, as a whole, favours compounds with a hit. Of some 83,000 tested, about 20% had one in any assay.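 Values shown are percent growth following 48 h exposure of cells in 96-well plates to a single concentration of compound; below 10 was considered active.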 Values without a mark were called inactive. Active and inactive are the calls of the source.

Among the test systems are SR leukemia; RPMI-8226 leukemia; OVCAR-8 ovarian; OVCAR-5 ovarian; OVCAR-4 ovarian; SK-OV-3 ovarian; IGROV1 ovarian; OVCAR-3 ovarian; HS 578T breast; NCI/ADR-RES ovarian; T-47D breast; BT-549 breast; MDA-MB-435 melanoma; SW-620 colon; MCF7 breast; HCT-116 colon; HCC-2998 colon; KM12 colon.
Assay in all cases: NCI-60 one-dose screen, 48 h (100 = growth as untreated, 0 = no growth, -100 = all killed)
Common to all, as to conditions: 10 µM unless noted

As for `COc1ccc(/C=N/NC(=O)c2cn(C3CC3)c3c(OC)c(N4CC5CCCNC5C4)c(F)cc3c2=O)cc1` (centres undefined), the growth with SR leukemia was -3.21% (active); in the assay on RPMI-8226 leukemia, 64.2%; in the assay with OVCAR-8 ovarian, 94.8%; with OVCAR-5 ovarian, 97.5%; in the assay on OVCAR-4 ovarian it was 87.9%; in the assay with SK-OV-3 ovarian, 102%. For the same compound, the growth in the assay with IGROV1 ovarian is 75.3%; in the assay on OVCAR-3 ovarian, 83.1%; with HS 578T breast, 99.1%; in the assay with NCI/ADR-RES ovarian, 91%; with T-47D breast, 85.9%; in the assay on BT-549 breast, 112%. The growth was 100% with MDA-MB-435 melanoma; 92.1% in the assay on SW-620 colon; 70.8% in the assay with MCF7 breast; 53.6% with HCT-116 colon; 95.4% in the assay on HCC-2998 colon; 99.7% with KM12 colon.

Take `CS(=O)(=O)Nc1cc(-c2ccc3ncc(C#N)c(N[C@H](CO)c4ccccc4)c3c2)cnc1Cl`: the growth is 20.7% with SR leukemia; 64.2% with RPMI-8226 leukemia; 56.2% in the assay on OVCAR-8 ovarian; 74.1% in the assay on OVCAR-5 ovarian; 54% in the assay on OVCAR-4 ovarian; 81.1% in the assay on SK-OV-3 ovarian. For the same compound, the growth in the assay with IGROV1 ovarian was 3.75% (active); with OVCAR-3 ovarian it was 24%; with HS 578T breast, 13.7%; in the assay with NCI/ADR-RES ovarian it was 97.8%; with T-47D breast, 28.3%; with BT-549 breast, 33.9%. Moreover, the growth in the assay with MDA-MB-435 melanoma is 47.2%; in the assay with SW-620 colon it was 26.6%; in the assay on MCF7 breast, 17.7%; in the assay on HCT-116 colon, 25.7%; in the assay on HCC-2998 colon, 42.1%; with KM12 colon it was 70.2%.

In the case of `NC(N)=Nc1ccc(Oc2ccc(Nc3ccc(Cl)c(C(F)(F)F)c3)cc2)cc1`, the growth with SR leukemia is -4.22% (active); in the assay with RPMI-8226 leukemia, 41.9%; in the assay with OVCAR-8 ovarian, 55.1%; in the assay on OVCAR-5 ovarian, 66.2%; with OVCAR-4 ovarian, 52.3%; with SK-OV-3 ovarian it was 89.4%. The growth was -7.75% (active) with IGROV1 ovarian; -21.8% (active) with OVCAR-3 ovarian; 56.1% in the assay on HS 578T breast; 91.9% in the assay on NCI/ADR-RES ovarian; 41.1% in the assay with T-47D breast; 86.1% with BT-549 breast. Besides, the growth in the assay with MDA-MB-435 melanoma was 40.3%; with SW-620 colon, 25.6%; with MCF7 breast, 2.64% (active); in the assay on HCT-116 colon, 11.3%; with HCC-2998 colon it was 1.24% (active); in the assay on KM12 colon, 5.94% (active).

For `NC(=O)c1c(NC(=O)c2ccccc2C(F)(F)F)sc2c1CCC(=O)C2`, the growth with SR leukemia was 27.2%; in the assay with RPMI-8226 leukemia it was -1.93% (active); in the assay on OVCAR-8 ovarian it was 17.3%; with OVCAR-5 ovarian, 27%; with OVCAR-4 ovarian, 9.19% (active); in the assay with SK-OV-3 ovarian, 105%. Besides, the growth was 31.2% in the assay with IGROV1 ovarian; 12.3% with OVCAR-3 ovarian; 32.5% with HS 578T breast; 14.9% with NCI/ADR-RES ovarian; 14.1% with T-47D breast; 14.7% in the assay with BT-549 breast. The growth with MDA-MB-435 melanoma was 14.7%; in the assay with SW-620 colon it was 19%; in the assay with MCF7 breast, 5.93% (active); with HCT-116 colon, 9.24% (active); in the assay on HCC-2998 colon it was 33.3%; in the assay with KM12 colon, 9.45% (active).

Turning to `Cc1nc2ncc(-c3ccc4ncnc(NCc5ccccc5)c4c3)cc2[nH]1`, the growth with SR leukemia was 78.3%; with RPMI-8226 leukemia, 75.5%; in the assay on OVCAR-8 ovarian, 76.9%; with OVCAR-5 ovarian, 42.6%; with OVCAR-4 ovarian, 48%; in the assay with SK-OV-3 ovarian it was 52.5%. For the same compound, the growth in the assay on IGROV1 ovarian was 16.8%; in the assay with OVCAR-3 ovarian, 39.2%; in the assay on HS 578T breast it was 29.2%; with NCI/ADR-RES ovarian it was 104%; with T-47D breast it was 1.3% (active); in the assay on BT-549 breast it was 57.3%. Also, the growth in the assay on MDA-MB-435 melanoma is 82.1%; with SW-620 colon, 82.3%; with MCF7 breast, 27.1%; in the assay on HCT-116 colon, 77.8%; in the assay with HCC-2998 colon it was 79.2%; in the assay on KM12 colon it was 77.8%.

Regarding `Cn1ccnc1C(=O)/C=C/c1ccc(NC(=O)c2ccc(F)cc2)cc1`, the growth was 8.3% (active) in the assay with SR leukemia; 10.6% with RPMI-8226 leukemia; 65% in the assay on OVCAR-8 ovarian; 41.2% in the assay on OVCAR-5 ovarian; 37.1% in the assay on OVCAR-4 ovarian; 67.2% in the assay on SK-OV-3 ovarian. Also, the growth in the assay with IGROV1 ovarian was 34.7%; in the assay with OVCAR-3 ovarian, 17.9%; in the assay on HS 578T breast, 54.4%; with NCI/ADR-RES ovarian, 27.5%; in the assay with T-47D breast, 22.5%; in the assay on BT-549 breast it was 69.4%. The growth in the assay with MDA-MB-435 melanoma was 43.1%; in the assay on SW-620 colon, 14.8%; in the assay with MCF7 breast it was 18%; with HCT-116 colon it was 8.87% (active); in the assay with HCC-2998 colon, 39.5%; in the assay on KM12 colon, 24.8%.

On to `O=C(CN1CCN(c2cc(=O)n(-c3ccccc3)c3ccccc23)CC1)Nc1cccc(C(F)(F)F)c1`, for which the growth with SR leukemia was 67.3%; in the assay with RPMI-8226 leukemia it was 47%; in the assay on OVCAR-8 ovarian, 70.6%; in the assay on OVCAR-5 ovarian, 91.8%; with OVCAR-4 ovarian, 19.9%; in the assay on SK-OV-3 ovarian, 77.3%. Further, the growth is 60.7% in the assay on IGROV1 ovarian; 69.8% in the assay with OVCAR-3 ovarian; 76.3% in the assay on HS 578T breast; 64.7% with NCI/ADR-RES ovarian; 19.7% with T-47D breast; 66.6% in the assay on BT-549 breast. The growth is 61.4% in the assay on MDA-MB-435 melanoma; 75% in the assay with SW-620 colon; 29.1% in the assay on MCF7 breast; 42.6% with HCT-116 colon; 84.8% in the assay on HCC-2998 colon; 65.1% in the assay with KM12 colon.

`O=S(=O)(NCCNc1nccc(-n2cnc3ccccc32)n1)c1ccc(Cl)cc1`: the growth is 96.3% in the assay with SR leukemia; 99.4% in the assay with RPMI-8226 leukemia; 102% with OVCAR-8 ovarian; 91.7% in the assay on OVCAR-5 ovarian; 95.2% in the assay on OVCAR-4 ovarian; 112% with SK-OV-3 ovarian. The growth is 98.2% with IGROV1 ovarian; 106% in the assay with OVCAR-3 ovarian; 88.1% with HS 578T breast; 97.8% in the assay on NCI/ADR-RES ovarian; 97.1% with T-47D breast; 99.3% in the assay with BT-549 breast. The growth in the assay on MDA-MB-435 melanoma was 100%; in the assay on SW-620 colon it was 100%; in the assay with MCF7 breast, 87.9%; in the assay on HCT-116 colon it was 94.6%; in the assay on HCC-2998 colon it was 101%; with KM12 colon it was 97.1%.
